# Tb hexokinase – T. brucei hexokinase 1 inhibition; recombinant TbHK1, G6PDH-coupled NADH A340; inhibition, % at 10 µM; 220,000 tested, 0.11% active; AID 1430;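 active means inhibition of 50% or more in the single-dose primary screen; inactive means inhibition below 50%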
# Efa HMGR inh – blocks class II HMG-CoA reductase of Enterococcus faecalis | purified E. faecalis HMGR, NADPH absorbance 340 nm kinetic | inhibition, % at 10 µM | 190,000 tested, 0.41% active;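 active means inhibition above a set limit, the median over all tested compounds plus 3 SD, cut at about 9.5% in these data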;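 further: enzyme runs in reverse so mevalonate oxidation gives rising NADPH absorbance; 0% = complete reaction with DMSO and 100% = background rate lacking mevalonate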
# Furin inhibitor – inhibitors of human furin. purified furin, fluorogenic substrate cleavage. inhibition, % at 20 µM or 30 µM. 220,000 tested, 0.061% active. AID 463115; in the data active means inhibition above about 25%
# Redox H2O2 prof – compounds producing H2O2 with reducing agent – biochemical, NIH compound library profiling, artefact control for MLSCN library redox annotation, primary screen; AID 878; activation, % at 10 µM; DTT-dependent redox cycling H2O2, phenol red/HRP absorbance; 100% = 100 µM peroxide control, 0% = buffer; 200,000 tested, 0.03% active;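 active means activation of at least 50% relative to the plate's high and low controls in the primary single-dose screen; inactive means activation below 50%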;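 further: compound incubated with DTT at 0.8 mM final as the reducing agent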
# pCIP destab – p/CIP protein destabilization; Q05BA5; F442A p/CIP-EGFP cells, EGFP fluorescence, 16 h; decrease of EGFP signal, % at 10 µM; 290,000 tested, 0.01% active; AID 1984;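 active means EGFP signal decrease of at least 30% at 10 µM or well 3 SD below plate mean, unless failing retest; inactive means the rest, including hits failing retest or dose response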
# Target sequence (Q05BA5 1-1403): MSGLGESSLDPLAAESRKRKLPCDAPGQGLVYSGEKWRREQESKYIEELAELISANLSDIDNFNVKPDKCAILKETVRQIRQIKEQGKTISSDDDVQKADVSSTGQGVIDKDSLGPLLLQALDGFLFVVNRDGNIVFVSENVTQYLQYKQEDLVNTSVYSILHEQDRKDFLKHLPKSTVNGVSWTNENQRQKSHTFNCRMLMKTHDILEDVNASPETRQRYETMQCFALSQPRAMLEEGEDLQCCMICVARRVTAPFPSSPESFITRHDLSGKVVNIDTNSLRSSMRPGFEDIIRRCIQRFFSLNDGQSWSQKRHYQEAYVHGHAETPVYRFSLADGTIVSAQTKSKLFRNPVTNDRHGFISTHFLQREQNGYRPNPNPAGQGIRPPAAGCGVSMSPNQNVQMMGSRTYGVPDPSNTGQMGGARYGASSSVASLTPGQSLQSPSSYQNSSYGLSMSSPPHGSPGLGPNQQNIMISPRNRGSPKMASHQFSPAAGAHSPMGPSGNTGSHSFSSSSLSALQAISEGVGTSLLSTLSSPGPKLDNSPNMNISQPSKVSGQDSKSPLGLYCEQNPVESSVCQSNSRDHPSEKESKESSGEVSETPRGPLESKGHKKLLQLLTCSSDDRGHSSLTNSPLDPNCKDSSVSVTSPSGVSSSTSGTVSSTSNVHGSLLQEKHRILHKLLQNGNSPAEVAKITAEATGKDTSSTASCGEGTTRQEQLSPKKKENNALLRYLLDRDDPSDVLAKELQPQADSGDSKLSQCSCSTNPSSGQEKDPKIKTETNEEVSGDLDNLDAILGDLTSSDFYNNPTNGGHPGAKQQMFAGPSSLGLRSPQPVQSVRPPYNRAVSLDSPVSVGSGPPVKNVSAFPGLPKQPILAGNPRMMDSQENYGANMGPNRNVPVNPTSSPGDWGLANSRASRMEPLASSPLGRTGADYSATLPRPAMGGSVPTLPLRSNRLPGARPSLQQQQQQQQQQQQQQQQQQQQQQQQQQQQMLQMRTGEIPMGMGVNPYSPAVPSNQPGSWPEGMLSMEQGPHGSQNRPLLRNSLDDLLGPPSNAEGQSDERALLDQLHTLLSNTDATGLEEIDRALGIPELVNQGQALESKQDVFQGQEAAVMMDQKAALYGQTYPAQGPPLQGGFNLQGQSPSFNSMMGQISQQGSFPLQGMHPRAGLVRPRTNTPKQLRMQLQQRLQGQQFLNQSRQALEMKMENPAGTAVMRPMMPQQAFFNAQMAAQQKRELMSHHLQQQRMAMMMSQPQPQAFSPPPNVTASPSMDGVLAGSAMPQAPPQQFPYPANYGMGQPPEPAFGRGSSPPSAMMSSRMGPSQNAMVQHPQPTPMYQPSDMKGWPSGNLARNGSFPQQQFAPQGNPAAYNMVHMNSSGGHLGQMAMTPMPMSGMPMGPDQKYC
# p97 ATPase inh – inhibitors of human p97 ATPase. P55072. recombinant p97 ATPase, Kinase-Glo ATP luminescence, 3 h. inhibition, % at 8 µM. 220,000 tested, 0.42% active; in the data active means inhibition above about 15%;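 further: 0% = DMSO vehicle and 100% = wells lacking enzyme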
# G6PDH counter – inhibits Leuconostoc G6PDH, counter-screen for TbHK1 inhibitors. purified G6PDH, NADH absorbance, 1 h. inhibition, % at 10 µM. shares compounds with Tb hexokinase. AID 2516. 210 tested, 7% active;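 active means at least 50% inhibition in the glucose-6-phosphate dehydrogenase coupled counterscreen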
# TbHK1 confirm – T. brucei hexokinase 1 inhibition, rescreen; shares compounds with Tb hexokinase; recombinant TbHK1, G6PDH-coupled NADH A340 absorbance; inhibition, % at 10 µM; 210 tested, 10% active; AID 2560;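 active means inhibition of at least 50% in both of the two screening runs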;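 further: 0% and 100% set by the maximum and minimum signal control wells on each plate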
# Active calls of the source: *; x = no result shown. Rows were chosen to be rich in hits. Some 0.74% of all compounds tested hit in one or more screens of this group.
SMILES,Tb hexokinase,Efa HMGR inh,Furin inhibitor,Redox H2O2 prof,pCIP destab,p97 ATPase inh,G6PDH counter,TbHK1 confirm
CN(Cc1ccccc1)C(=O)CSc1nc2ccccc2c(=O)n1Cc1ccco1,-2,-3,-14,-1,0,7,x,x
C1CCN=C(Nc2nn[nH]n2)CC1,55*,-8,-6,5,3,5,-5,-10
CCOc1cccc2c1OC1(C)CC2NC(=O)N1c1cccc(F)c1 (stereo not drawn),57*,-1,-8,2,5,3,-5,-1
Cc1ccc(Nc2cc(=O)oc3ccccc23)c(C)c1,55*,0,-28,0,5,1,8,4
Cn1c(SCc2ccc(C#N)cc2)nnc1-c1cccc(Cl)c1,55*,-4,-12,-1,-7,-2,-12,20
COc1ccc(S(=O)(=O)NNC(=O)C(=O)NNc2ccccn2)cc1,53*,x,-21,x,2,-1,-16,10
Cc1ccccc1Oc1nc(-c2ccccn2)nc2ccccc12,-7,x,-10,x,-6,0,x,x
CCOC(=O)c1c(C)c(C(=O)NCc2cccnc2)c(C)n1C,63*,-3,-2,2,4,4,-2,1
CC1CCC(NC(=O)c2ccc(CS(=O)(=O)Cc3ccccc3F)o2)CC1 (stereo not drawn),61*,-7,-11,-5,-7,4,-4,7
COc1ccc(C(=O)NCCCCCCNC(=O)c2ccc(OC)cc2)cc1,x,x,x,x,0,x,x,x
CCS(=O)(=O)c1ccc(O)c(NC(=O)COc2ccc(OC)cc2)c1,1,5,-29,0,-4,3,x,x
Cn1cnnc1Sc1ccc(C(=O)NCCC(c2ccccc2)c2ccccc2)cc1[N+](=O)[O-],-4,-3,-21,0,-4,6,x,x
Cc1cccc(C)c1OCC(=O)NCc1ccccc1,x,x,x,x,0,x,x,x
Cc1ccc([N+](=O)[O-])cc1S(=O)(=O)NCC1COc2ccccc2O1 (stereo not drawn),x,x,x,x,5,x,x,x
CC1(C)CC(=O)C(C=Nc2ccncc2)=C(O)C1,2,x,-8,3,x,8,x,x
COc1cccc2c(=O)c(C(=O)NCc3cccs3)c[nH]c12,53*,-5,-3,-3,-12,-2,-13,-22
CCOc1cccc2c1OC1(C)CC2NC(=O)N1c1cccc(C(=O)NCc2ccccn2)c1 (stereo not drawn),x,x,x,x,-2,x,x,x
O=C(O)c1[nH]c2ccc([N+](=O)[O-])cc2c1-c1ccccc1,-2,x,0,x,-8,9,x,x
CCCCOc1ccc(C(=O)NNC(=S)NC(=O)CC)cc1,58*,-3,-15,0,-3,10,-19,-9
CC(=O)OCC1=C(C(=O)O)N2C(=O)C(NC(=O)C(C)Cn3nc(C)c(Cl)c3C)C2SC1 (stereo not drawn),12,-6,-18,-1,0,4,x,x
COc1cc(-c2nnn(CC(=O)NC3CCS(=O)(=O)C3)n2)ccc1OCc1ccccc1 (stereo not drawn),66*,-3,1,0,-10,-7,-38,1
O=C(CCC1CCCN(C(=O)c2ccsc2)C1)NCc1ccc(F)c(F)c1 (stereo not drawn),-17,2,-23,1,2,-3,x,x
CC1(C)CC(=O)C(C=Nc2ccc(O)c(N=CC3=C(O)CC(C)(C)CC3=O)c2)=C(O)C1,-15,2,-14,0,-11,3,x,x
O=C(/C=C/c1ccc2c(c1)OCO2)Nc1cccnc1,-32,-8,-7,0,-28,0,x,x
Cn1c(OCc2cccnc2)nc2c1c(=O)n(Cc1ccc(Cl)cc1)c(=O)n2C,-8,x,-21,0,x,3,x,x
CC1CCN(C(=O)c2ccc3c(c2NCCO)C(=O)c2ccccc2C3=O)CC1,-10,-7,-17,0,-4,-3,x,x
CCOc1ccc(N2CC(=O)N/C2=N\c2nc(C)cc(C)n2)cc1,69*,2,-7,0,-12,5,-9,-8
COc1cccc(C(=O)N2CCSC2=S)c1,57*,1,-7,2,-2,6,-18,-6

# Assay outcomes: PubChem, several laboratories
